PubChem BioAssay (EPA / NIEHS)
Records with an inconclusive call do not appear. Calls of active or inactive are those of the source. Rule for the calls: active = hit-call score of the fitted dose curve at least 0.9, where 1 is the maximum; inconclusive = response in the unintended direction; inactive = score below 0.9.

What was measured:
[1] = TOX21_p53_BLA_p2_viability: Viability Assessment in the Tox21 HCT-116 p53 Agonism Beta-lactamase Assay, Phase 2 (AID 2283591);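 note: compound exposure lasted 16 h at 37 °C; actives lower the ATP signal meaning cytotoxicity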
Summary of the method: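 Cytotoxicity readout: CellTiter-Glo ATP luminescence, 30 min at room temperature, after the beta-lactamase read. Cells were HCT116 exposed 16 h at 37C to compounds pin-transferred at 217-fold dilution from DMSO stocks.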

[2] = target: Cellular tumor antigen p53 (Homo sapiens) (UniProt P04637); experiment: TOX21_p53_BLA_p2_ratio: Tox21 HCT-116 p53 Agonism Beta-lactamase Assay, Ratio, Phase 2 (AID 2283592)
Summary of the method: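 Cleaved-to-uncleaved substrate ratio (460 vs 530 nm) measured in HCT116 cells with an inducible beta-lactamase reporter linked to p53 activity. Compounds incubated 16 h at 37C before 2 h room-temperature CCF4-AM loading.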

[3] = TOX21_p53_BLA_p3_viability: Viability Assessment in the Tox21 HCT-116 p53 Agonism Beta-lactamase Assay, Phase 3 (AID 2283593);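 note: cells exposed to compound for 16 h before reading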
Summary of the method: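 Cellular ATP was quantified by CellTiter-Glo luminescence, read after 30 min at room temperature. Beforehand, HCT116 cells (4000/well) received compound 5 h post-seeding, 217-fold diluted from DMSO, then incubated 16 h at 37C.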

[4] = TOX21_p53_BLA_p4_viability: Viability Assessment in the Tox21 HCT-116 p53 Agonism Beta-lactamase Assay, Phase 4 (AID 2283597);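 note: hits lower the luminescence signal meaning cytotoxicity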
Summary of the method: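 Viability is taken as cellular ATP: after 16 h compound exposure of HCT116 cells and a 2 h room-temperature CCF4-AM substrate step, CellTiter-Glo reagent is added and luminescence is measured 30 min later.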

[5] = TOX21_p53_BLA_p5_viability: Viability Assessment in the Tox21 HCT-116 p53 Agonism Beta-lactamase Assay, Phase 5 (AID 2283600)
Summary of the method: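 Viability is taken from cellular ATP content, measured by luciferase luminescence in the same wells after the beta-lactamase ratio read. Cells are seeded at 4000 per well and exposed to DMSO-dissolved compounds, diluted 217-fold, for 16 h.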

[6] = target: Cellular tumor antigen p53 (Homo sapiens) (UniProt P04637); experiment: TOX21_p53_BLA_p5_ratio: Tox21 HCT-116 p53 Agonism Beta-lactamase Assay, Ratio, Phase 5 (AID 2283599)
Summary of the method: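 Beta-lactamase reporter ratio (blue 460 nm over green 530 nm, 405 nm excitation) after 2 h CCF4-AM loading, in HCT-116 cells exposed 16 h at 37 C to compounds pinned at 217-fold dilution. Increases relative to DMSO baseline scored.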

[7] = target: Cellular tumor antigen p53 (Homo sapiens) (UniProt P04637); experiment: TOX21_p53_BLA_p4_ratio: Tox21 HCT-116 p53 Agonism Beta-lactamase Assay, Ratio, Phase 4 (AID 2283601)
Summary of the method: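 Signal is the blue/green (460nm/530nm) ratio of cleaved versus uncleaved CCF4-AM substrate, read after 2 h substrate loading. Cells were HCT116 carrying the p53-responsive beta-lactamase reporter, dosed 16 h at 37C, 5% CO2; CellTiter-Glo measured in parallel.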

[8] = target: Cellular tumor antigen p53 (Homo sapiens) (UniProt P04637); experiment: TOX21_p53_BLA_p3_ratio: Tox21 HCT-116 p53 Agonism Beta-lactamase Assay, Ratio, Phase 3 (AID 2283596)
Summary of the method: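 Cells were seeded at 4000/well, rested 5 h at 37C, then dosed with DMSO compound solutions (217-fold dilution) for 16 h. CCF4-AM substrate was loaded for 2 h at room temperature, and the 460/530 nm emission ratio was fitted for gain of signal versus DMSO.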

Measured: outcome

Sequence of Cellular tumor antigen p53 (Homo sapiens) (P04637 whole entry, looked up): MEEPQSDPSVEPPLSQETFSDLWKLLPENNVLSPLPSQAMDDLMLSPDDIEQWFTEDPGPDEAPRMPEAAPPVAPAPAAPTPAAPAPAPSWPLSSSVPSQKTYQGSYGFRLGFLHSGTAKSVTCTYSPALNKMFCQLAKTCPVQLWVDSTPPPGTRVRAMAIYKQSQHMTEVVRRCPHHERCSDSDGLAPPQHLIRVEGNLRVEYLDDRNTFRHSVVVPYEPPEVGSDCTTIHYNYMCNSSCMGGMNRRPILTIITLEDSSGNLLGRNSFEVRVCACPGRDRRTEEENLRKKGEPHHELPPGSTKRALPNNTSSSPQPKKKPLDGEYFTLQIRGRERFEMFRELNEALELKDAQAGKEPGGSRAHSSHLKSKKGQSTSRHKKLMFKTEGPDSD

COc1cc(C[C@@H](C)N)c(OC)cc1Br
inactive: [1] | [2] | [3] | [4] | [5]

C=CC(=O)OCC(C)C
not listed: [4] | [8]
inactive: all other assays above

Cc1ccc2c(c1)C1CN(C)CCC1N2 (stereo not given)
inactive: [1] | [2] | [3] | [6] | [7]

CCCCCCCCCCCOC(=O)c1ccccc1C(=O)OCCCCCCCCCCC
not listed: [3]
inactive: all other assays above

O=C(Cl)CCl
inactive: [1] | [2] | [8] | [4] | [6]

CCCC(C)(COC(N)=O)COC(N)=O
not listed: [3]
inactive: all other assays above
